Experimental data published in PubChem BioAssay (NCI).
About 83,000 compounds went through this panel and 20% of them were active in at least one assay; those are over-represented in the sample as a whole.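 Cells were grown in 96-well plates and exposed to the test compound at a single concentration for 48 hours; results are reported as percent growth, with values below 10 considered active.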 A number with no mark means an inactive call. Calls of active or inactive are those of the source.

Columns and labels:
Experiment in all cases: NCI-60 one-dose screen, 48 h (100 = growth as untreated, 0 = no growth, -100 = all killed)
Settings in all cases: 10 µM unless noted
[1] = tested on: SK-MEL-2 melanoma
[2] = tested on: EKVX NSCLC
[3] = tested on: SN12C renal
[4] = tested on: UO-31 renal
[5] = tested on: TK-10 renal
[6] = tested on: ACHN renal
[7] = tested on: CAKI-1 renal
[8] = tested on: A498 renal
[9] = tested on: CCRF-CEM leukemia
[10] = tested on: MOLT-4 leukemia
[11] = tested on: SR leukemia
[12] = tested on: OVCAR-8 ovarian
[13] = tested on: OVCAR-5 ovarian
[14] = tested on: OVCAR-4 ovarian
[15] = tested on: SK-OV-3 ovarian
[16] = tested on: IGROV1 ovarian
[17] = tested on: OVCAR-3 ovarian
[18] = tested on: HS 578T breast
[19] = tested on: NCI/ADR-RES ovarian

SMILES	growth [1]	growth [2]	growth [3]	growth [4]	growth [5]	growth [6]	growth [7]	growth [8]	growth [9]	growth [10]	growth [11]	growth [12]	growth [13]	growth [14]	growth [15]	growth [16]	growth [17]	growth [18]	growth [19]
CN(C)CCCNc1nc2ccccc2c2c(=O)c3cc(F)ccc3sc12	87.3%	66.3%	61.2%	24.9%	59.7%	21.5%	8.81% (active)	26.6%	10% (active)	-11.2% (active)	-37.9% (active)	45.3%	73.7%	36.6%	78.1%	40.5%	26%	46.7%	43%
NCCCNc1nc2ccccc2c2c(=O)c3cc(F)cc(F)c3sc12	111%	96.8%	80.8%	-95% (active)	87.1%	-60.3% (active)	61.1%	43.5%	-6.51% (active)	60.7%	-35.8% (active)	69.7%	50.9%	-62.3% (active)	83.6%	77.9%	89.7%	76.8%	84%
Nc1nn(C(=O)Nc2ccc(Cc3ccccc3)cc2)c2ccc(Cl)cc12	68.7%	70%	64.2%	43.5%	79.7%	39.9%	44%	106%	74%	25.6%	71.7%	72.5%	55.7%	54.3%	91%	76.2%	76.7%	92.1%	67%
CCCCn1c(=O)c(-c2cc(-c3ccc(Cl)cc3)nc(-c3ccc(Cl)cc3)c2)cc2cc(C)ccc21	118%	101%	92.2%	86.2%	98.7%	107%	94.8%	103%	101%	105%	109%	100%	100%	110%	115%	96.4%	112%	99.1%	104%
CCCCn1c(=O)c(-c2cc(-c3ccc(Cl)cc3)nc(-c3ccc(Cl)cc3)c2)cc2ccc(Cl)cc21	123%	105%	98.8%	86.8%	115%	104%	91.6%	102%	100%	100%	98.1%	108%	94.1%	109%	99.6%	105%	112%	108%	95.9%
CC1=C(C)C(=O)C(Nc2cccc(C(=O)OC(C)(C)C)c2)=C(Br)C1=O	106%	103%	85.7%	71.6%	122%	87.5%	96.4%	87.3%	8.53% (active)	12.5%	15.9%	92.4%	99.9%	88.8%	93.2%	86.7%	77.7%	92.8%	94.7%
Oc1ccc(C#CCOc2ccccc2)cc1CNCCN(Cc1ccccn1)Cc1ccccn1	61.2%	16%	13.9%	-2.48% (active)	26.2%	9.66% (active)	28.4%	-21.8% (active)	6.83% (active)	1.72% (active)	-4.08% (active)	15.2%	27.2%	11.3%	18%	13.4%	12.1%	35.5%	0.625% (active)
C/C(=N/NC(N)=S)c1sc(Nc2cccc(Cl)c2)nc1C	86.6%	74.1%	76.1%	35.7%	86.7%	80.5%	63.8%	81.4%	82.4%	50%	90.1%	97.5%	86.8%	63.6%	116%	86%	76.8%	88.2%	86.7%
O=S(=O)(Nc1ccc(-c2nc(-c3cccc(OCCN4CCOCC4)c3)c(-c3ccnc(Br)c3)[nH]2)cc1)c1ccccc1	24.8%	50.2%	51.5%	20.5%	48.2%	27.1%	28.2%	53%	15.1%	8.11% (active)	-18.7% (active)	32.3%	54.5%	40.6%	59.1%	43.7%	46.1%	0.194% (active)	54.1%
COc1ccc(C2C(N)=NNC2c2cccc(O)c2)cc1 (stereo not given)	87.6%	95.5%	96.4%	83.7%	122%	106%	88.7%	126%	105%	96.7%	81.2%	93.8%	107%	108%	98.9%	90.6%	106%	110%	99.1%
CNCCCNc1nc2ccccc2c2c(=O)c3cc(F)ccc3sc12	91%	64.7%	58.7%	20.8%	43.3%	10.9%	-60.9% (active)	28%	-3.67% (active)	-27.9% (active)	-35.9% (active)	28%	66.3%	19.9%	75.4%	41.4%	-1% (active)	37.8%	21.4%
O=C1c2cccc3cccc(c23)C(=O)N1N1C(=O)c2cccc3c(NC4CCCCC4)ccc(c23)C1=O	105%	89.3%	91.7%	66.3%	126%	92.2%	79.9%	95.5%	89.1%	89.6%	90.2%	96.2%	90.6%	96.8%	92.1%	102%	105%	103%	95.4%
NCCNc1nc2ccccc2c2c(=O)c3cc(F)ccc3sc12	112%	78.2%	71.1%	47.3%	101%	54.5%	45.1%	49.4%	45.7%	46.6%	-20.5% (active)	79.2%	91.4%	60.3%	83.3%	70.9%	66.8%	74.8%	78.8%
COc1cccc(-c2nc(-c3ccc(NS(=O)(=O)c4ccccc4)cc3)[nH]c2-c2ccnc(Br)c2)c1	10.5%	32.1%	28.4%	11.8%	46.3%	11.9%	18.3%	28.4%	18.9%	4.8% (active)	8.32% (active)	33.4%	48.3%	34.2%	63.1%	44.6%	30.2%	7.88% (active)	40.8%
O=c1c2cc(F)ccc2sc2c(N3CCCCC3)nc3ccccc3c12	115%	103%	99.1%	78.8%	109%	102%	101%	64.6%	110%	111%	121%	99.6%	98.4%	116%	103%	101%	110%	105%	101%
